# Laboratory results reported in PubChem BioAssay AID1159580 (chemical genetic matrix, 2015).
# The whole screen tested about 5,500 compounds, of which about 2,000 (36%) were called active. Roughly 18% stayed inconclusive and do not appear here. Some of the results follow. Values without a mark were called inactive. Cut-off read from the data, not from the text of the source: active = normalized growth mostly below about 0.91 (no sharp cut-off); inconclusive = no clear call, values can overlap the other calls; inactive = mostly above about 0.92.
# Experiment: chemical genetic growth profiling, strain panel (AID 1159580);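 note: tested at 20 µM; growth read once vehicle control cultures reached saturation at 30 °C; 1 = growth at the plate median or of vehicle wells; lower values mean less growth of the strain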
# Settings: growth OD
structure (smiles),measurement,setting,value
CO[C@@H]1C[C@@H](C[C@H]2CC[C@H](C)[C@H]([C@@H](C)C(=O)O)O2)O[C@]2(O[C@](C)([C@H]3CC[C@@](C)(C4O[C@@H](C5O[C@@](O)(CO)[C@H](C)C[C@@H]5C)C[C@@H]4C)O3)C[C@H]2C)[C@@H]1C (stereo partly specified),normalized growth,"S. cerevisiae deletion strains, locus YAL013W, strain DEP1, stronger effect = lower value",1.03
same,normalized growth,"S. cerevisiae deletion strains, locus YBR021W, strain FUR4, stronger effect = lower value",1.19 [resistant] (active)
same,normalized growth,"S. cerevisiae deletion strains, locus YBR229C, strain ROT2, stronger effect = lower value",1.04
same,normalized growth,"S. cerevisiae deletion strains, locus YCL029C, strain bik1, stronger effect = lower value",0.955
same,normalized growth,"S. cerevisiae deletion strains, locus YDL035C, strain GPR1, stronger effect = lower value",1.03
same,normalized growth,"S. cerevisiae deletion strains, locus YDL074C, strain BRE1, stronger effect = lower value",1.01
same,normalized growth,"S. cerevisiae deletion strains, locus YDL101C, strain DUN1, stronger effect = lower value",1.01
same,normalized growth,"S. cerevisiae deletion strains, locus YDL134C, strain PPH21, stronger effect = lower value",1.01
same,normalized growth,"S. cerevisiae deletion strains, locus YDL185W, strain tfp1, stronger effect = lower value",0.99
same,normalized growth,"S. cerevisiae deletion strains, locus YDL192W, strain arf1, stronger effect = lower value",0.961
same,normalized growth,"S. cerevisiae deletion strains, locus YDR101C, strain arx1, stronger effect = lower value",0.977
same,normalized growth,"S. cerevisiae deletion strains, locus YDR150W, strain NUM1, stronger effect = lower value",1.04
same,normalized growth,"S. cerevisiae deletion strains, locus YDR162C, strain NBP2, stronger effect = lower value",1.01
same,normalized growth,"S. cerevisiae deletion strains, locus YDR318W, strain mcm21, stronger effect = lower value",0.966
same,normalized growth,"S. cerevisiae deletion strains, locus YDR388W, stronger effect = lower value",0.981
same,normalized growth,"S. cerevisiae deletion strains, locus YDR502C, strain sam2, stronger effect = lower value",0.99
same,normalized growth,"S. cerevisiae deletion strains, locus YEL061C, strain CIN8, stronger effect = lower value",1.02
same,normalized growth,"S. cerevisiae deletion strains, locus YER110C, stronger effect = lower value",1.03
same,normalized growth,"S. cerevisiae deletion strains, locus YER155C, strain BEM2, stronger effect = lower value",1.08 [resistant] (active)
same,normalized growth,"S. cerevisiae deletion strains, locus YER167W, strain BCK2, stronger effect = lower value",1.02
same,normalized growth,"S. cerevisiae deletion strains, locus YGL078C, strain dbp3, stronger effect = lower value",0.976
same,normalized growth,"S. cerevisiae deletion strains, locus YGL086W, strain mad1, stronger effect = lower value",0.97
same,normalized growth,"S. cerevisiae deletion strains, locus YGL248W, strain PDE1, stronger effect = lower value",1.01
same,normalized growth,"S. cerevisiae deletion strains, locus YGR078C, strain PAC10, stronger effect = lower value",1.02
same,normalized growth,"S. cerevisiae deletion strains, locus YGR135W, strain pre9, stronger effect = lower value",0.984
same,normalized growth,"S. cerevisiae deletion strains, locus YGR229C, strain SMI1, stronger effect = lower value",1.02
same,normalized growth,"S. cerevisiae deletion strains, locus YGR252W, strain gcn5, stronger effect = lower value",1.06
same,normalized growth,"S. cerevisiae deletion strains, locus YHR030C, strain SLT2, stronger effect = lower value",1.03
same,normalized growth,"S. cerevisiae deletion strains, locus YHR079C, strain IRE1 (second series), stronger effect = lower value",0.968
same,normalized growth,"S. cerevisiae deletion strains, locus YHR094C, strain hxt1, stronger effect = lower value",0.992
same,normalized growth,"S. cerevisiae deletion strains, locus YHR129C, strain ARP1, stronger effect = lower value",1.06
same,normalized growth,"S. cerevisiae deletion strains, locus YHR200W, strain rpn10, stronger effect = lower value",0.968
same,normalized growth,"S. cerevisiae deletion strains, locus YIL066C, strain RNR3, stronger effect = lower value",1.01
same,normalized growth,"S. cerevisiae deletion strains, locus YIL073C, strain SPO22, stronger effect = lower value",0.984
same,normalized growth,"S. cerevisiae deletion strains, locus YIL125W, strain kgd1, stronger effect = lower value",0.982
same,normalized growth,"S. cerevisiae deletion strains, locus YIR030C, strain dcg1, stronger effect = lower value",0.982
same,normalized growth,"S. cerevisiae deletion strains, locus YJL095W, strain BCK1, stronger effect = lower value",0.997
same,normalized growth,"S. cerevisiae deletion strains, locus YJL134W, strain LCB3, stronger effect = lower value",1.03
same,normalized growth,"S. cerevisiae deletion strains, locus YJL168C, strain set2, stronger effect = lower value",0.993
same,normalized growth,"S. cerevisiae deletion strains, locus YJL187C, strain SWE1 (second series), stronger effect = lower value",1.01
same,normalized growth,"S. cerevisiae deletion strains, locus YJR043C, strain POL32, stronger effect = lower value",1.02
same,normalized growth,"S. cerevisiae deletion strains, locus YJR075W, strain HOC1, stronger effect = lower value",1
same,normalized growth,"S. cerevisiae deletion strains, locus YKL009W, strain mrt4, stronger effect = lower value",0.98
same,normalized growth,"S. cerevisiae deletion strains, locus YKL068W, stronger effect = lower value",1.01
same,normalized growth,"S. cerevisiae deletion strains, locus YKL085W, strain MDH1 (second series), stronger effect = lower value",0.978
same,normalized growth,"S. cerevisiae deletion strains, locus YKL085W, strain MDH1, stronger effect = lower value",0.978
same,normalized growth,"S. cerevisiae deletion strains, locus YKL190W, strain CNB1, stronger effect = lower value",1.02
same,normalized growth,"S. cerevisiae deletion strains, locus YKR001C, strain vps1, stronger effect = lower value",1.02
same,normalized growth,"S. cerevisiae deletion strains, locus YLR039C, strain RIC1, stronger effect = lower value",1.35 [resistant] (active)
same,normalized growth,"S. cerevisiae deletion strains, locus YLR058C, strain SHM2, stronger effect = lower value",1.02
same,normalized growth,"S. cerevisiae deletion strains, locus YLR102C, strain apc9, stronger effect = lower value",0.997
same,normalized growth,"S. cerevisiae deletion strains, locus YLR262C, strain YPT6, stronger effect = lower value",1.45 [resistant] (active)
same,normalized growth,"S. cerevisiae deletion strains, locus YLR268W, strain sec22, stronger effect = lower value",0.929
same,normalized growth,"S. cerevisiae deletion strains, locus YLR330W, strain CHS5, stronger effect = lower value",1.04
same,normalized growth,"S. cerevisiae deletion strains, locus YLR342W, strain FKS1 (second series), stronger effect = lower value",1.03
same,normalized growth,"S. cerevisiae deletion strains, locus YLR371W, strain rom2, stronger effect = lower value",0.999
same,normalized growth,"S. cerevisiae deletion strains, locus YLR418C, strain cdc73, stronger effect = lower value",1.02
same,normalized growth,"S. cerevisiae deletion strains, locus YML016C, strain PPZ1, stronger effect = lower value",1.03
same,normalized growth,"S. cerevisiae deletion strains, locus YML032C, strain rad52, stronger effect = lower value",0.986
same,normalized growth,"S. cerevisiae deletion strains, locus YML124C, strain tub3, stronger effect = lower value",0.983
same,normalized growth,"S. cerevisiae deletion strains, locus YMR078C, strain ctf18, stronger effect = lower value",1.03
same,normalized growth,"S. cerevisiae deletion strains, locus YMR223W, strain ubp8, stronger effect = lower value",0.994
same,normalized growth,"S. cerevisiae deletion strains, locus YMR263W, strain SAP30, stronger effect = lower value",1.01
same,normalized growth,"S. cerevisiae deletion strains, locus YMR307W, strain GAS1, stronger effect = lower value",1.17
same,normalized growth,"S. cerevisiae deletion strains, locus YNL067W, strain RPL9B, stronger effect = lower value",1.01
same,normalized growth,"S. cerevisiae deletion strains, locus YNL128W, strain TEP1, stronger effect = lower value",1.04
same,normalized growth,"S. cerevisiae deletion strains, locus YNL153C, strain GIM3, stronger effect = lower value",0.999
same,normalized growth,"S. cerevisiae deletion strains, locus YNL233W, strain BNI4, stronger effect = lower value",0.996
same,normalized growth,"S. cerevisiae deletion strains, locus YNL250W, strain rad50, stronger effect = lower value",0.966
same,normalized growth,"S. cerevisiae deletion strains, locus YNL271C, strain bni1, stronger effect = lower value",1.01
same,normalized growth,"S. cerevisiae deletion strains, locus YNL298W, strain CLA4, stronger effect = lower value",0.989
same,normalized growth,"S. cerevisiae deletion strains, locus YNL307C, strain MCK1, stronger effect = lower value",1.01
same,normalized growth,"S. cerevisiae deletion strains, locus YNL322C, strain KRE1, stronger effect = lower value",1.02
same,normalized growth,"S. cerevisiae deletion strains, locus YNR052C, strain pop2, stronger effect = lower value",0.976
same,normalized growth,"S. cerevisiae deletion strains, locus YOL006C, strain TOP1, stronger effect = lower value",0.814
same,normalized growth,"S. cerevisiae deletion strains, locus YOL012C, strain htz1",1.61
same,normalized growth,"S. cerevisiae deletion strains, locus YOL147C, strain pex11, stronger effect = lower value",0.989
same,normalized growth,"S. cerevisiae deletion strains, locus YOR061W, strain CKA2, stronger effect = lower value",1.02
same,normalized growth,"S. cerevisiae deletion strains, locus YOR069W, strain VPS5, stronger effect = lower value",1.03
same,normalized growth,"S. cerevisiae deletion strains, locus YOR136W, strain idh2, stronger effect = lower value",0.976
same,normalized growth,"S. cerevisiae deletion strains, locus YOR144C, strain elg1, stronger effect = lower value",0.988
same,normalized growth,"S. cerevisiae deletion strains, locus YOR184W, strain ser1, stronger effect = lower value",0.975
same,normalized growth,"S. cerevisiae deletion strains, locus YOR316C, strain cot1, stronger effect = lower value",0.99
same,normalized growth,"S. cerevisiae deletion strains, locus YPL055C, strain LGE1, stronger effect = lower value",1.03
same,normalized growth,"S. cerevisiae deletion strains, locus YPL241C, strain CIN2, stronger effect = lower value",1.04
same,normalized growth,"S. cerevisiae deletion strains, locus YPR119W, strain clb2, stronger effect = lower value",0.99
same,normalized growth,"S. cerevisiae deletion strains, locus YPR141C, strain kar3, stronger effect = lower value",0.986
same,normalized growth,"S. cerevisiae deletion strains, locus YPR163C, strain tif3, stronger effect = lower value",1.01
same,normalized growth,"S. cerevisiae deletion strains, locus YPR167C, strain met16, stronger effect = lower value",0.977
same,normalized growth,"S. cerevisiae deletion strains, strain wtn01, stronger effect = lower value",0.969
same,normalized growth,"S. cerevisiae strains, strain wild type, stronger effect = lower value",1
